Our source for the growth values is PubChem BioAssay (NCI).

Each structure is given as a SMILES string. About 83,000 compounds went through this panel and 20% of them were active in at least one assay; those are over-represented in the sample as a whole.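 Testing used 96-well plates and a 48-hour single-concentration exposure. Example: -40 means 40% of the starting cells died.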 Unmarked numbers belong to inactive results. Activity calls are given as the source filed them. The calls were made as follows: active = growth percent below 10; inactive = the rest.

For one test, the system named is U251 CNS. Kind of test: NCI-60 one-dose screen, 48 h (100 = growth as untreated, 0 = no growth, -100 = all killed). The following applies: 10 µM unless noted.
On to `O=C(CC(=O)C(F)(F)C(F)(F)C(F)(F)F)c1cc2ccccc2o1`, for which the growth was 97.5%.

In the case of `Clc1cc2nc(-c3ccccc3)c(-c3ccccc3)nc2cc1Cl`, the growth was 95.7%. The same measure, in the same setting: the value for `CC(C)(C)c1ccc(C(=O)Nc2sc3cc(O)ccc3c2C(N)=O)cc1` was 77.5%; that for `CC1=CCC2C1CC=C(C)C(CC[C@H]1[C@@](C)(O)CCC3OC(C)(C)[C@H](OC(=O)c4ccccc4)CC[C@@]31C)C2(C)C` (some centres undefined) was 61.2%; that for `CC(=O)C1CCC2C3CC(C)=C4CC(O)CCC4(C)C3CCC12C` (centres undefined) was 97.5%. Turning to `CCN(CCC#N)c1ccccc1`, the growth was 103%. The same measure, in the same setting: the value for `O=S1(=O)NCCCN1CCNc1nccc(-c2c(-c3cccc(O)c3)nc3sccn23)n1` was 77.4%; that for `COc1ccc(-c2conc2-n2nc(-c3ccccc3)nc2-c2ccccc2)cc1` was 106%.

`COc1ccccc1CNCCCN1C(=O)c2ccc3c4c(ccc(c24)C1=O)C(=O)N(CCCCNCCCN)C3=O`: the growth is -84.3% (active). Take `Cc1ccc(C(=O)CC(=O)C(F)(F)C(F)(F)C(F)(F)F)s1`: the growth was 108%. Regarding `O=C1CCCN1C(O)CCN(Cc1ccccc1)Cc1ccc(Cl)cc1` (centres undefined), the growth is 102%.

On to `Nc1c(N)c2ccccc2c2ccccc12`, for which the growth is 106%. The same measure, in the same setting: to `CCOC(=O)C1=C(C)NC(=S)NC1c1ccccc1` (centres undefined) belongs 105%.

As to `CCOC(=O)C1=C(C(=O)OCC)N(c2cc(OC)c(OC)c(OC)c2)C(N)=C(C#N)C1c1cc(=O)[nH]c2ccccc12` (centres undefined), the growth is 98.7%.

For `CC(=O)Nc1ccc(/C=N/N2CCCCCC2)cc1`, the growth was 90.4%. For the compound `CCOC(=O)c1cnc(SCC)nc1SC#N`, the growth is 89.2%.

In the case of `COc1cc(OC)c(C(=O)/C=C/c2cccc(OC(C)=O)c2)cc1CC=C(C)C`, the growth is 44.6%.

As for `CN1CCCN(CCNc2nccc(-c3c(-c4cccc(O)c4)nc4sccn34)n2)S1(=O)=O`, the growth was 56.6%. Take `CCN(CC)c1ccc(/C=C2/NC(=O)NC2=O)cc1`: the growth is 44.7%. Take `CCOC(=O)c1ccc2c(c1)[n+](=O)c(C(=O)c1ccc3ccccc3c1)c(C(F)(F)F)n2[O-]`: the growth is -100% (active).

Another test relates to PC-3 prostate. The test is described as above. The following applies: 10 µM unless noted.
On to `COc1cc(C2CC(=O)Nc3c2cnn3C)cc(OC)c1OC` (centres undefined), for which the growth was 108%. Same read-out and setting: to `C=C(c1ccc(C(=O)NCCCn2ccnc2)cc1)c1cc2c(cc1C)C(C)(C)CCC2(C)C` belongs -6.2% (active); to `Nc1c(Br)cc2c(c1Br)Cc1cc(Cl)ccc1-2`, 82.6%; to `CCCCCCCCCCCCNC(=O)N[C@H](C(=O)N[C@H]1/C=C/CCNC(=O)/C=C/[C@H](C)NC1=O)C(C)C`, -24% (active). In the case of `C=C(C)[C@@H]1CC[C@]2(C(=O)NS(=O)(=O)c3ccccc3)CC[C@]3(C)[C@H](CC[C@@H]4[C@@]5(C)CC[C@H](OC(=O)NS(=O)(=O)c6ccccc6)C(C)(C)[C@@H]5CC[C@]43C)[C@@H]12`, the growth was 7.83% (active). Still for that read-out and setting: to `FC(F)(F)c1cc(-c2nnc3n2N=C(Cl)CS3)cc(C(F)(F)F)c1` belongs 96.2%; to `Cc1cc(-c2ccccc2)on1`, 97.7%. In the case of `CNC(=O)c1c(NC(=O)c2cccc(C(F)(F)F)c2)sc2c1CCC(=O)C2`, the growth is -46.4% (active). On the same count and under the same terms, the value for `COc1ccccc1/C=C/C(=O)CCC(=O)O` was 94.5%; that for `NNc1ccc(S(N)(=O)=O)cc1` was 90.2%.

Consider `CCc1c(C)c2ccc(O)c(-c3cc(-c4ccccc4)c(C#N)c(=O)[nH]3)c2oc1=O`, for which the growth was 107%. Still for that read-out and setting: to `O=C1OCC2=C1C(c1ccccc1)c1cc3c(cc1N2CCO)OCO3` (centres undefined) belongs 24.5%; to `CCCCCCCCCCCCNC(=O)N[C@H](C(=O)N[C@H]1/C=C/OCCNC(=O)/C=C/[C@H](C(C)C)NC1=O)C(C)C`, 51.1%; to `COc1ccc(-n2nc(C(=O)Nc3ccc(F)cc3)nc2-c2cc(OC)c(OC)c(OC)c2)cc1`, 79.2%. Same read-out and setting: to `COc1ccc2c(c1)OC1=C(C(=O)OC1)C2c1cc(OC)c2c(c1)OCCO2` (centres undefined) belongs 25.6%; to `O=S1(=O)NCCN1CCNc1nccc(-c2c(-c3cccc(O)c3)nc3sccn23)n1`, 78.5%. Regarding `O=C(CC(=O)C(F)(F)C(F)(F)C(F)(F)F)c1cc2ccccc2o1`, the growth is 91.1%. In the case of `Clc1cc2nc(-c3ccccc3)c(-c3ccccc3)nc2cc1Cl`, the growth was 77.3%. Still for that read-out and setting: to `CC(C)(C)c1ccc(C(=O)Nc2sc3cc(O)ccc3c2C(N)=O)cc1` belongs 79.2%.
